# Results reported in the antibiotic and cytotoxicity screens of Wong et al. (2023).
# In all, about 39,000 compounds went through this assay and about 500 (1.3%) were called active. This is one part of a sample in which actives are shown more often than they occur.
# System: S. aureus RN4220
# Assay: growth inhibition call (relative growth <= 0.2)
# Conditions: 50 µM
row,Structure (SMILES),growth inhibition call
1,COCCOC(=O)N1C(=O)[C@@]2(c3cc(C#CCC(C(=O)OC)C(=O)OC)ccc31)[C@H](C(=O)N1CCCCCCC1)[C@H]1C(=O)O[C@H](c3ccccc3)[C@H](c3ccccc3)N1[C@@H]2c1ccc(OCCO)cc1,inactive
2,O=C(N[C@H](c1ccc(F)cc1)c1ccc2ccccc2n1)C1CCN(CCOc2ccc(Cl)cc2Cl)CC1,inactive
3,c1coc(CNc2nc[n+]3c4c2ncn4CC3)c1,inactive
4,COc1cc2nc(N3CCCN(Cc4ccccc4)CC3)nc(Nc3ccc(F)c(Cl)c3)c2cc1OC,inactive
5,O=C(N[C@@H](c1ccc(-c2ccccc2)cc1)c1cnccn1)C1CCN(Cc2ccc(Oc3ccccc3)cc2)CC1,inactive
6,COc1cccc(NC(=O)N2C[C@H](O)COC[C@H]3O[C@@H](CC(=O)NCc4ccccc4F)CC[C@@H]32)c1,inactive
7,O=C([O-])c1ccccc1-c1c2cc(I)c(=O)c(I)c-2oc2c(I)c([O-])c(I)cc12.[Na+].[Na+],active
8,COCC(=O)N1C[C@H](C)[C@H](OC)CN(C)C(=O)c2ccc(NC(=O)c3cc(C)on3)cc2OC[C@H]1C,inactive
9,Cc1nnc(SCC2=C(C(=O)O)N3C(=O)[C@@H](NC(=O)Cn4cnnn4)[C@H]3SC2)s1,active
10,CC1=CC(=O)c2ccccc2C1=O,active
11,NNC(=O)COc1ccccc1,inactive
12,C[C@H](CO)N1C[C@H](C)[C@H](CN(C)S(C)(=O)=O)Oc2ccc(NC(=O)Nc3ccc(F)cc3)cc2C1=O,inactive
13,C[C@H]1CN([C@@H](C)CO)C(=O)Cc2cc(NS(=O)(=O)c3ccc(F)cc3)ccc2O[C@@H]1CN(C)C(=O)Nc1cccc2ccccc12,inactive
14,C[C@H](CO)N1C[C@H](C)[C@@H](CN(C)Cc2ccc(Cl)c(Cl)c2)Oc2c(NS(=O)(=O)c3ccccc3)cccc2C1=O,inactive
15,COc1cc(O)cc(OC)c1OC,inactive
16,C[C@H](CO)N1C[C@H](C)[C@H](CN(C)C(=O)CCCN(C)C)OCCCC[C@H](C)Oc2ccc(NC(=O)Nc3ccc(C(F)(F)F)cc3)cc2C1=O,inactive
17,CC[C@H](C)[C@H](N)C1=N[C@H](C(=O)N[C@@H](CC(C)C)C(=O)N[C@H](CCC(=O)O)C(=O)N[C@H](C(=O)N[C@H]2CCCCNC(=O)[C@H](CC(N)=O)NC(=O)[C@@H](CC(=O)O)NC(=O)[C@H](Cc3cnc[nH]3)NC(=O)[C@@H](Cc3ccccc3)NC(=O)[C@H]([C@@H](C)CC)NC(=O)[C@@H](CCCN)NC2=O)[C@@H](C)CC)CS1,active
18,COc1c(C)c2c(c(O)c1CC=C(C)CCC(=O)O)C(=O)OC2,inactive
19,Cn1cnc(CCNC(=O)C[C@@H]2CC[C@H]3[C@@H](COC[C@@H](O)CN3C(=O)Nc3ccc(Cl)cc3)O2)c1,inactive
20,COc1cc(C=O)ccc1O,inactive
21,C[C@@H]1CN([C@@H](C)CO)C(=O)c2cc(C#Cc3ccccc3F)cnc2O[C@H]1CN(C)S(=O)(=O)c1ccccc1F,inactive

row,Structure (SMILES),growth inhibition call
1,Cc1ccc(N(c2ccc(C)cc2)c2cccnc2)cc1,active
2,CS(=O)(=O)NCc1cnc2n1CCN(C(=O)[C@H]1CCOC1)CC2,inactive
3,CN(C)C(=O)CN1CCn2cc(Cn3cncn3)nc2C1,inactive
4,Cc1ccc(S(=O)(=O)Nc2cccc3c2O[C@@H](CN(C)S(=O)(=O)c2cn(C)cn2)[C@H](C)CN([C@H](C)CO)C3=O)cc1,inactive
5,CCOc1cc(OCC)cc(C(=O)N[C@@H](Cc2ccc(-n3cc(CCC(=O)NO)nn3)cc2)C(=O)OC)c1,inactive
6,C[C@H](CO)N1C[C@H](C)[C@H](CN(C)Cc2ccc(Oc3ccccc3)cc2)Oc2ccc(NS(=O)(=O)c3ccc(F)cc3)cc2CC1=O,inactive
7,C[C@@H](NS(=O)(=O)c1cccc(F)c1)C(=O)O,inactive
8,CC(=O)N1[C@H](CNC(=O)CN2CCOCC2)[C@H](c2ccccc2)[C@@H]1CO,inactive
9,O=C(CCCCCCC(=O)Nc1ccccc1O)N/N=C/[C@H](O)[C@@H](O)[C@@H](O)[C@H](O)C(=O)O,inactive
10,Cn1cnc(CCNC(=O)C[C@H]2CC[C@H]3[C@@H](COC[C@@H](O)CN3C(=O)Nc3ccc(Cl)cc3)O2)c1,inactive
11,Cc1ccc(S(=O)(=O)Nc2cccc3c2O[C@H](CN(C)S(=O)(=O)c2ccc(F)cc2)[C@@H](C)CN([C@H](C)CO)C3=O)cc1,inactive
12,O=C(O)c1cnc(N2CCCC2)nc1,inactive
13,C[C@@H]1CN([C@H](C)CO)C(=O)c2cc(-c3ccncc3)cnc2O[C@H]1CN(C)S(=O)(=O)c1ccccc1,inactive
14,COCC#Cc1cnc2c(c1)C(=O)N([C@H](C)CO)C[C@H](C)[C@@H](CN(C)S(=O)(=O)c1cn(C)cn1)O2,inactive
15,Cc1sc(Nc2ccccc2)nc1-c1ccc(Cl)cc1,inactive
16,CO[C@@H](CN(C)C(=O)C1CCOCC1)[C@@H](C)CN(C(=O)Nc1ccc(C(F)(F)F)cc1)[C@@H](C)CO,inactive
17,COc1cc(NC(=O)c2cccc(-n3cc(NC(=O)Nc4cccc(C)c4)cn3)c2)cc(OC)c1OC,inactive
18,CCCN(C)C[C@H]1OCCCC[C@@H](C)Oc2ccc(NC(=O)Nc3ccc(OC)cc3)cc2C(=O)N([C@H](C)CO)C[C@@H]1C,inactive
19,COC(=O)N/N=C/c1ccc([N+](=O)[O-])o1,inactive
20,C[C@@H]1O[C@@H](O[C@@H]2[C@@H](O)[C@H](OCCc3ccc(O)c(O)c3)O[C@H](COC(=O)/C=C/c3ccc(O)c(O)c3)[C@H]2O)[C@H](O)[C@H](O)[C@H]1O,inactive
21,C[C@H](CO)N1C[C@H](C)[C@H](CN(C)C(=O)Nc2ccc(F)cc2)OCc2ccccc2-c2ccccc2C1=O,inactive

row,Structure (SMILES),growth inhibition call
1,C[C@H](CO)N1C[C@H](C)[C@H](CN(C)C(=O)CCC(F)(F)F)OCCCC[C@H](C)Oc2ccc(NC(=O)C3CCCCC3)cc2C1=O,inactive
2,Cc1noc(C)c1S(=O)(=O)Nc1ccc2c(c1)C(=O)N([C@@H](C)CO)C[C@@H](C)[C@@H](CN(C)S(C)(=O)=O)OCCCC[C@@H](C)O2,inactive
3,N#CCN1CCSCC1,inactive
4,C[C@H](CO)N1C[C@H](C)[C@@H](CN(C)Cc2ccc(Oc3ccccc3)cc2)Oc2c(NC(=O)C3CC3)cccc2C1=O,inactive
5,CO[C@H](CN(C)C(=O)C1CCOCC1)[C@@H](C)CN(C(=O)Nc1ccc(C(F)(F)F)cc1)[C@@H](C)CO,active
6,COc1ccc2c3c([nH]c2c1)[C@@H](CO)N(C[C@]13CN(C1)S(=O)(=O)c1cccs1)C(=O)c1ccccc1,inactive
7,C[C@H](CO)N1C[C@H](C)[C@H](CN(C)C(=O)Nc2ccc(C(F)(F)F)cc2)Oc2c(NC(=O)Nc3ccc4c(c3)OCO4)cccc2C1=O,inactive
8,COC(=O)c1ccc2c(c1)no[n+]2[O-],inactive
9,O=C(CCc1cn(CC(=O)N2CCC3(CC2)C(=O)NCN3c2ccccc2)nn1)NO,active
10,CC(O)C1C(=O)N2C(C(=O)[O-])=C(SC3Cn4cnc[n+]4C3)C(C)C12 (stereo unspecified),inactive
11,Cn1cnc(S(=O)(=O)N2C[C@@H](O)COC[C@@H]3O[C@H](CC(=O)NC4CCCC4)CC[C@H]32)c1,inactive
12,CCCNC(=O)c1cc2c(c(-c3cccc(-c4cccc(F)c4)c3)n1)[C@H](CCO)N([S@@](=O)C(C)(C)C)C2,active
13,C[C@H]1CN([C@@H](C)CO)C(=O)c2cccc(NC(=O)Nc3ccc(C(F)(F)F)cc3)c2O[C@H]1CN(C)C(=O)Nc1ccc(F)cc1,inactive
14,COc1ncc(-c2ccc3c(Nc4cc(Oc5cc(F)cc(F)c5)cc(C(=O)O)c4)c(S(=O)(=O)NC4CC4)cnc3c2)c(OC)n1,active
15,Cc1ccccc1[C@@H](c1ncccc1C)N(C)C(=O)C1CCN(CCOc2ccc3ccccc3c2)CC1,inactive
16,Cc1ccc2sc(N(CCCN(C)C)C(=O)c3ccc(S(=O)(=O)N(C)Cc4ccccc4)cc3)nc2c1C,inactive
17,OC[C@@H]1CCCCN1,inactive
18,Cc1noc(C)c1S(=O)(=O)N(C)C[C@@H]1OCCCC[C@@H](C)Oc2ccc(NS(=O)(=O)c3cn(C)cn3)cc2C(=O)N([C@@H](C)CO)C[C@H]1C,inactive
19,Cc1noc(C)c1NC(=O)N(C)C[C@H]1Oc2ccc(NS(=O)(=O)c3ccccc3)cc2C(=O)N([C@@H](C)CO)C[C@H]1C,inactive
20,C[C@@H]1CCCCO[C@H](CN(C)C(=O)CCC(F)(F)F)[C@@H](C)CN([C@@H](C)CO)C(=O)c2cc(NS(=O)(=O)c3ccc(F)cc3)ccc2O1,inactive
21,C[C@@H]1CN([C@@H](C)CO)C(=O)c2cccc(NC(=O)C3CC3)c2O[C@@H]1CN(C)C(=O)NC1CCCCC1,inactive

row,Structure (SMILES),growth inhibition call
1,CCCC[C@@H](C)/C=C(C)/C=C(\C)C(=O)NC1=C[C@@](O)(/C=C/C=C/C=C/C(=O)NC2C(=O)CCC2=O)[C@@H]2O[C@@H]2C1=O,active
2,O=C1CCOC1,inactive
3,C[C@H](CO)N1C[C@H](C)[C@H](CN(C)S(C)(=O)=O)Oc2ncc(C#CC(C)(C)O)cc2C1=O,inactive
4,O=C(NCCN1CCOCC1)[C@@]1(Cc2ccccc2)N=C(c2ccc(OCCCO)cc2)O[C@H]1c1ccccc1,inactive
5,COc1ccc(S(=O)(=O)Nc2ccc3c(c2)C(=O)N([C@H](C)CO)C[C@@H](C)[C@@H](CN(C)C(=O)C2CCCCC2)OCCCC[C@@H](C)O3)cc1,inactive
6,CC1(C)[C@@H](OC(=O)CCC(=O)O)CC[C@@]2(C)[C@H]1CC[C@]1(C)[C@H]2C(=O)C=C2[C@@H]3C[C@@](C)(C(=O)O)CC[C@]3(C)CC[C@]21C,inactive
7,Cc1ccc(S(=O)(=O)N(C)C[C@H]2Oc3ccc(NS(=O)(=O)c4ccccc4)cc3C(=O)N([C@@H](C)CO)C[C@H]2C)cc1,inactive
8,Cc1ccc(S[C@]2(C(=O)NC3CC3)CC(=O)N(Cc3ccccc3C(F)(F)F)[C@@H]2c2ccc(CO)cc2I)cc1,inactive
9,C[C@H]1CCCCO[C@@H](CN(C)C(=O)Nc2ccccc2)[C@@H](C)CN([C@@H](C)CO)C(=O)c2cc(NC(=O)c3ccccc3)ccc2O1,inactive
10,C[C@]1(C(=O)NCC(F)(F)F)c2ccccc2C(=O)N(Cc2cc(C(F)(F)F)cc(C(F)(F)F)c2)[C@H]1c1ccc(CO)cc1,inactive
11,CCOC(=O)c1c(C)cc(O)c(C=O)c1O,active
12,COc1ccccc1NC(=O)Nc1ccc2c(c1)OC[C@@H](C)N(Cc1ccccc1Cl)C[C@@H](C)[C@H](OC)CN(C)C2=O,inactive
13,CO[C@@H](CN(C)S(=O)(=O)c1cn(C)cn1)[C@@H](C)CN(C(=O)Nc1ccc(C(F)(F)F)cc1)[C@@H](C)CO,active
14,COc1ccc(NC(=O)Nc2ccc3c(c2)C(=O)N([C@H](C)CO)C[C@@H](C)[C@@H](CN(C)Cc2ccc(C(=O)Nc4ccccc4N)cc2)O3)cc1,inactive
15,CCCSc1nc(N[C@@H]2C[C@H]2c2ccc(F)c(F)c2)c2nnn([C@@H]3C[C@H](OCCO)[C@@H](O)[C@H]3O)c2n1,active
16,C[C@@H]1CCCCO[C@@H](CN(C)S(=O)(=O)c2cccs2)[C@H](C)CN([C@H](C)CO)C(=O)c2cc(NC(=O)Nc3ccc(F)cc3)ccc2O1,inactive
17,C[C@H]1CN([C@@H](C)CO)C(=O)c2cccc(NC(=O)C3CCCCC3)c2O[C@H]1CN(C)C(=O)Nc1ccc(C(F)(F)F)cc1,inactive
18,CN(C)c1cc[n+](C(=O)N2CCOCC2)cc1,inactive
